DT40 TDP1 no CPT: qHTS for Inhibitors of human tyrosyl-DNA phosphodiesterase 1 (TDP1): qHTS in cells in absence of CPT. hit rate 15% among 420,000. DT40 Tdp1-/- hTDP1 cells, no CPT, ATP luminescence, 48 h. AID 686978, 2013. Potency, µM (doses to about 46.2 µM), for the others: at the highest dose activity change, negative = growth inhibition, actives largely listed as inhibitors; note: nearly all actives have a fitted effect of over 55% in size
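Compound effects on proliferation are scored in DT40 Tdp1-/-;hTDP1 cells in the absence of CPT. ATP levels (CellTiter-Glo luminescence) are recorded after a ≥48 hr, 37 °C incubation.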
HT1080 IDH1KD tx: kills HT-1080 cells with IDH1 knockdown; HT-1080 IDH1 knockdown viability, ATP luminescence, 48 h; hit rate 2% among 360,000; Potency, µM (highest dose often 46.1 µM), without a hit: at the highest dose activity, negative = toxicity, actives largely listed as cytotoxic;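 note: 0% = DMSO wells and -100% = cell-free medium wells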
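IDH1KD HT-1080 cells, 750/well, RPMI + 5% FBS; compound pinned after 2 h settling; 48 h, 37 °C; CellTiter-Glo luminescence; % activity normalised to DMSO and no-cell wells; curves fitted, classed by r2 and efficacy.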
TDP1 cell CPT: DT40-hTDP1 cell growth loss with CPT; chicken DT40 Tdp1-/-;hTDP1 cells + 20 nM CPT, ATP luminescence, 48 h; Potency, µM (series often up to 46.2 µM), without a hit: top-dose activity change, negative = growth inhibition, most hits filed as inhibitors; hit rate 12% among 420,000; AID 686979; note: nearly all actives have a fitted effect of over 55% in size
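Chicken DT40 Tdp1-/- cells stably complemented with human TDP1 were seeded at 400 cells/well in medium containing 20 nM camptothecin, exposed to pin-transferred compounds, and grown at 37 °C for at least 48 hr. Viability was read as ATP luminescence.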
KB-V1 MDR tox: kills drug-selected multidrug resistant KB-V1 cells; AID 1347076; Potency, µM (titrated, usually from 46.1 µM), most hits filed as cytotoxic; KB-V1 MDR cells viability, CellTiter-Glo, 72 h; hit rate 3.4% among 400,000; note: nearly all actives have a fitted effect of over 60% in size
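Drug-selected KB-V1 cells, grown in DMEM lacking phenol red with 10% FBS, receive compound titrations; after three days at 37 degrees C, surviving cell ATP is quantified by CellTiter-Glo luminescence and responses normalized and curve-fitted.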
KB-3-1 cytotox: kills parental KB-3-1 adenocarcinoma cells | KB-3-1 viability, CellTiter-Glo ATP luminescence, 72 h | hit rate 1.4% among 400,000 | Potency, µM (titrated, usually from 46.1 µM), actives largely listed as cytotoxic; note: nearly all actives have a fitted effect of over 60% in size
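Viability of parental KB-3-1 cells, measured by CellTiter-Glo luminescence, followed a 72 h incubation at 37 °C with pinned compounds in phenol-red-free DMEM containing 10% FBS.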
HT1080NT lethal: kills 2HG-producing HT-1080-NT fibrosarcoma cells; hit rate 1.6% among 360,000; HT-1080-NT fibrosarcoma viability, CellTiter-Glo ATP luminescence, 48 h; Potency, µM (titrated, usually from 46.1 µM), inactives show top-dose activity, negative = less viability, most hits filed as cytotoxic; AID 686970;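 note: NT is the 2HG producing partner of a matched IDH1 knockdown line; 0% = DMSO-treated cells and -100% = media-only wells without cells; nearly all actives have a fitted effect of over 55% in size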
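Toxicity toward the 2HG-producing NT line was scored as %Activity, normalised to DMSO and no-cell wells, from CellTiter-Glo luminescence after 48 hours' treatment.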
An asterisk follows results filed as active. Most compounds without a hit are left out; they make up all but 19% or so of the library. Calls come from the whole dose curve; as a rule, active = well fitted curve in the direction sought with a large enough effect; inconclusive = small, poorly fitted or top-dose-only effect, or another doubt; inactive = no such curve, though single readings can be large; an effect the other way counts as inactive or inconclusive. Unless noted, % is set by controls: 0 for no effect and ±100 for the full control effect; potency is the fitted concentration of half-maximal effect.

Cc1ccc(S(=O)(=O)N2CCN(C)CC2)c(C)c1N(C)S(=O)(=O)c1ccc(Cl)cc1 was read as DT40 TDP1 no CPT 23µM*, HT1080 IDH1KD tx -23%, TDP1 cell CPT inconclusive, KB-V1 MDR tox inactive, KB-3-1 cytotox inconclusive and HT1080NT lethal -11%.
O=c1oc2ccccc2c(N2CCN(c3ccc(F)cc3)CC2)c1CN1CCCC1 was read as DT40 TDP1 no CPT 16µM*, TDP1 cell CPT inconclusive, KB-V1 MDR tox inactive and KB-3-1 cytotox inactive.
CCc1nc2ccc(C(=O)N3CCN(S(=O)(=O)CC)CC3)cn2c1N(CC)Cc1cccc(Br)c1 was read as DT40 TDP1 no CPT inconclusive, HT1080 IDH1KD tx 2%, TDP1 cell CPT 23µM*, KB-V1 MDR tox inactive, KB-3-1 cytotox inactive and HT1080NT lethal 5%.
Screening CC(C)(C)c1ccc(Cn2c(=N)n(CC(O)c3ccco3)c3ccccc32)cc1 (stereo not drawn) returned DT40 TDP1 no CPT 2.6µM*, HT1080 IDH1KD tx 21µM*, TDP1 cell CPT 2.6µM*, KB-V1 MDR tox inconclusive, KB-3-1 cytotox inconclusive and HT1080NT lethal 23µM*.
CCCCCCCCCCCCCCCC[n+]1ccc(/C=C/c2c[nH]c3ccccc23)c2ccccc21 was read as DT40 TDP1 no CPT 14µM*, TDP1 cell CPT 5µM*, KB-V1 MDR tox inconclusive and KB-3-1 cytotox inconclusive.
Screening Cc1ccc(F)c(CNC(=O)C2(C)CCCN2C(=O)C(C)C)c1F (stereo not drawn) returned DT40 TDP1 no CPT -17%, HT1080 IDH1KD tx 24%, TDP1 cell CPT -29%, KB-V1 MDR tox inactive, KB-3-1 cytotox inactive and HT1080NT lethal 24%.
`COc1ccc(S(=O)(=O)NCCc2cn3ccsc3n2)cc1` gave DT40 TDP1 no CPT -4% and TDP1 cell CPT 4%.
Screening C=CCn1c(=O)c2ccc(C(=O)NCc3ccccc3)cc2n(Cc2cccc(Cl)c2)c1=O returned DT40 TDP1 no CPT 13µM*, HT1080 IDH1KD tx -2%, TDP1 cell CPT inconclusive, KB-V1 MDR tox inactive, KB-3-1 cytotox inconclusive and HT1080NT lethal -3%.
O=C(Cn1ccc2cc(S(=O)(=O)N3CCCC3)ccc21)NCc1ccc(Cl)cc1 was read as DT40 TDP1 no CPT -27%, TDP1 cell CPT inconclusive, KB-V1 MDR tox inactive and KB-3-1 cytotox inactive.
Screening CN(C(=O)CCl)C1CCCc2ccccc21 (stereo not drawn) returned DT40 TDP1 no CPT 2.9µM*, HT1080 IDH1KD tx inconclusive, TDP1 cell CPT 2.6µM*, KB-V1 MDR tox inconclusive, KB-3-1 cytotox 5.8µM* and HT1080NT lethal inconclusive.
For C=C1C=C(C(F)F)n2ncc(C(=O)Nc3ccc(N(CC)CC)cc3)c2N1 the results were DT40 TDP1 no CPT -25%, TDP1 cell CPT 10%, KB-V1 MDR tox inactive and KB-3-1 cytotox inconclusive.
Screening S=c1nc(C2CCCCC2)n(-c2ccccc2)[nH]1 returned DT40 TDP1 no CPT 23µM*, HT1080 IDH1KD tx 11%, TDP1 cell CPT inconclusive, KB-V1 MDR tox inactive, KB-3-1 cytotox inactive and HT1080NT lethal 16%.
For CCN(CC)c1ccc(/C=C2\SC(N)=NC2=O)cc1 the results were DT40 TDP1 no CPT -19%, HT1080 IDH1KD tx 2%, TDP1 cell CPT -2%, KB-V1 MDR tox inconclusive, KB-3-1 cytotox inactive and HT1080NT lethal 1%.
`Fc1ccccc1-c1ccc(/C=N/Nc2nc3ccccc3[nH]2)o1` gave DT40 TDP1 no CPT inconclusive, HT1080 IDH1KD tx 26µM*, TDP1 cell CPT inconclusive, KB-V1 MDR tox inconclusive, KB-3-1 cytotox inconclusive and HT1080NT lethal inconclusive.
O=C(Nc1ccc(F)cc1F)N1CCCC(c2nc(-c3ccc(F)cc3)no2)C1 (stereo not drawn) was read as DT40 TDP1 no CPT inconclusive, HT1080 IDH1KD tx -13%, TDP1 cell CPT 18µM*, KB-V1 MDR tox inactive, KB-3-1 cytotox inactive and HT1080NT lethal -1%.
Screening COc1cccc(/C=C2\SC(=S)N(CCCC(=O)N3CCCCC3)C2=O)c1 returned DT40 TDP1 no CPT inconclusive, HT1080 IDH1KD tx -3%, TDP1 cell CPT inconclusive, KB-V1 MDR tox inconclusive, KB-3-1 cytotox inconclusive and HT1080NT lethal -1%.
O=C(c1ccc(CNS(=O)(=O)c2ccc(Br)cc2)cc1)N1CCCCCC1 was read as DT40 TDP1 no CPT inconclusive, HT1080 IDH1KD tx -1%, TDP1 cell CPT 23µM*, KB-V1 MDR tox inconclusive, KB-3-1 cytotox inactive and HT1080NT lethal 1%.
`CCn1c(CNc2ccc(F)cc2)nnc1SCC(=O)N1CCCc2ccccc21` gave DT40 TDP1 no CPT inconclusive, HT1080 IDH1KD tx -12%, TDP1 cell CPT -26%, KB-V1 MDR tox inconclusive, KB-3-1 cytotox inactive and HT1080NT lethal -3%.
`CC1CCCC(C)N1C(=O)CN1C(=O)NC2(CCCCCC2)C1=O` (stereo not drawn) gave DT40 TDP1 no CPT -25%, HT1080 IDH1KD tx 2%, TDP1 cell CPT 8%, KB-V1 MDR tox inactive, KB-3-1 cytotox inactive and HT1080NT lethal 6%.
For Cn1c(N2CCN(c3ccccn3)CC2)nc2c1c(=O)n(Cc1ccc(Cl)cc1)c(=O)n2C the results were DT40 TDP1 no CPT inconclusive, HT1080 IDH1KD tx 6%, TDP1 cell CPT 16µM*, KB-V1 MDR tox inconclusive, KB-3-1 cytotox inactive and HT1080NT lethal 7%.
`CSCCNC(=O)c1ccc(OC2CCN(S(=O)(=O)N(C)C)CC2)cc1` gave DT40 TDP1 no CPT 2%, HT1080 IDH1KD tx -6%, TDP1 cell CPT -12%, KB-V1 MDR tox inactive, KB-3-1 cytotox inactive and HT1080NT lethal 5%.
For CCn1cc(C(=O)NCCCN2CCCC2)c(=O)c2cc(S(=O)(=O)N3CCc4ccccc4C3)ccc21 the results were DT40 TDP1 no CPT inconclusive, HT1080 IDH1KD tx 1%, TDP1 cell CPT inconclusive, KB-V1 MDR tox inactive, KB-3-1 cytotox inactive and HT1080NT lethal -10%.
Screening Cc1ccc(S(=O)(=O)N(C)C)cc1NC(=O)c1ccc2ccccc2n1 returned DT40 TDP1 no CPT inconclusive, HT1080 IDH1KD tx 9%, TDP1 cell CPT 21µM*, KB-V1 MDR tox inactive, KB-3-1 cytotox inactive and HT1080NT lethal 5%.
